Laboratory results as given in ChEMBL document CHEMBL4513152, “CO-ADD screening of Yantai University (China) compounds”.
Results with a measured potency or affinity are listed apart.

Columns and labels:
[1] = test system: Staphylococcus aureus; settings: Concentration 32 ug.mL-1; ASSAY_TEST Inhibition of Bacterial Growth; detection method Absorption (OD600); MEDIA CAMHB; plate type 384well; NBS; CORNING #3640; time 18 hr
[2] = test system: Escherichia coli; settings: Concentration 32 ug.mL-1; ASSAY_TEST Inhibition of Bacterial Growth; detection method Absorption (OD600); MEDIA CAMHB; plate type 384well; NBS; CORNING #3640; time 18 hr

| Structure (SMILES) | Inhibition [1] [%] | Inhibition [2] [%] |
| --- | --- | --- |
| CC(=O)O[C@H]1C[C@@]2(C)C(C[C@@H](O)C3[C@@]4(C)CC[C@@H](OC(=O)c5ccccc5C(=O)OCCc5ccc(OCCO[N+](=O)[O-])cc5)[C@@H](C)C4CC[C@@]32C)/C1=C(\CCC=C(C)C)C(=O)OCc1ccccc1 (some centres undefined) | 8.23 | 0.28 |
| CC(=O)O[C@H]1C[C@@]2(C)C(C[C@@H](O)C3[C@@]4(C)CC[C@@H](OC(=O)C(N)C(C)C)[C@@H](C)C4CC[C@@]32C)/C1=C(\CCC=C(C)C)C(=O)OCc1ccccc1 (some centres undefined) | -9.9 | -10.45 |
| CC(=O)O[C@H]1C[C@@]2(C)C(C[C@@H](O)C3[C@@]4(C)CC[C@@H](OC(=O)CCC(=O)O)[C@@H](C)C4CC[C@@]32C)/C1=C(\CCC=C(C)C)C(=O)OCc1ccccc1 (some centres undefined) | 44.88 | 10.14 |
| CC(=O)O[C@H]1C[C@@]2(C)C(C[C@@H](O)C3[C@@]4(C)CC[C@@H](O)[C@@H](C)C4CC[C@@]32C)/C1=C(\CCC=C(C)C)C(=O)OCc1ccccc1 (some centres undefined) | 36.65 | -11.95 |
| CC(=O)O[C@H]1C[C@@]2(C)C(C[C@@H](O)C3[C@@]4(C)CC[C@@H](OC(=O)c5ccccc5C(=O)Oc5ccc(CCO[N+](=O)[O-])cc5)[C@@H](C)C4CC[C@@]32C)/C1=C(\CCC=C(C)C)C(=O)OCc1ccccc1 (some centres undefined) | -1.26 | -6.53 |
| CC(=O)O[C@H]1C[C@@]2(C)C(CC(=O)C3[C@@]4(C)CCC(=O)[C@@H](C)C4CC[C@@]32C)/C1=C(\CCC=C(C)C)C(=O)OCc1ccccc1 (some centres undefined) | 29.92 | -4.11 |
| CC(=O)O[C@H]1C[C@@]2(C)C(C[C@@H](O)C3[C@@]4(C)CC[C@@H](OC(=O)CCC(=O)OCCc5ccc(OCCO[N+](=O)[O-])cc5)[C@@H](C)C4CC[C@@]32C)/C1=C(\CCC=C(C)C)C(=O)OCc1ccccc1 (some centres undefined) | -0.26 | -8.83 |
